Our source for the Potency and max response, negative = inhibition values is PubChem BioAssay AID1476 (National Center for Advancing Translational Sciences (NCATS), 2009).

Among all 200,000 compounds or so, about 4,500 (2.2%) were called active. Inconclusive results (about 12%) are left out. This is one part of a sample in which actives are shown more often than they occur. Unmarked numbers belong to inactive results. Calls come from the whole dose curve; as a rule, active = well fitted inhibition curve with a large enough effect; inconclusive = small, poorly fitted or top-dose-only effect, or effect the other way; inactive = flat fitted curve, though single readings scatter.
Potency is the fitted concentration of half-maximal effect.

Chain of Cruzipain (Trypanosoma cruzi) (P25779 123-467 limits assumed): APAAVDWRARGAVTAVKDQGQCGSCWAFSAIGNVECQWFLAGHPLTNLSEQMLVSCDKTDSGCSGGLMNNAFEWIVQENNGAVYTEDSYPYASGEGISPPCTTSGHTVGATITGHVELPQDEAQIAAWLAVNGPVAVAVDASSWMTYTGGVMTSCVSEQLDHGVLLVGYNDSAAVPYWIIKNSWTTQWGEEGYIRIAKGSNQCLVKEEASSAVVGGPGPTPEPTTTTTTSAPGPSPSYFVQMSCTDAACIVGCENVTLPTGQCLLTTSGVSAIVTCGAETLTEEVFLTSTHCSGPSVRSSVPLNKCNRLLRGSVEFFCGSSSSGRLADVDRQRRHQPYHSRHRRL

This assay deals with Cruzipain (Trypanosoma cruzi) (UniProt P25779). As to the kind of experiment: qHTS Assay for Promiscuous and Specific Inhibitors of Cruzain (without detergent). Note: nearly all actives have a fitted effect of over 40% in size. As to conditions: purified cruzain, Z-FR-AMC fluorescence, no detergent. As for the experimental part:
Cruzain is a cysteine protease from the tropical parasite Trypanosoma cruzi. Dual qHTS experiment was performed against the NCGC compound collection in order to 1) identify novel inhibitors of the enzyme and 2) profile the compound collection for promiscuous inhibitors operating via colloidal aggregation (by performing detergent-free and detergent-containing comparison screens). Cruzain was assayed by the use of fluorogenic coumarin-based substrate Z-FR-AMC: proteolytic cleavage releases AMC, whose fluorescence is measured at 360 nm excitation and 450 nm emission. Purified cruzain was supplied by the labs of Prof. James McKerrow and Brian Shoichet, UC San Francisco.
This assay had 0.00005% Triton X-100 concentration. See also releated assay "qHTS Assay for Promiscuous and Specific Inhibitors of Cruzain (with detergent)" with 0.01% Triton X-100.
See following references for additional details:
Assay Provider: Shoichet, Brian; University of California, San Fancisco
Screening Center PI: Austin, C.P.
Screening Center: NIH Chemical Genomics Center [NCGC]
Buffer: 100 mM Sodium Acetate, pH 5.5, 5 mM DTT, Triton X-100 concentration: 0.01%.
Buffer in columns 3 and 4 as negative control (no enzyme).
Substrate solution: 2 uM final concentration of Z-FR-AMC (catalog number I-1160, Bachem) dispensed throughout the plate.
Enzyme: 1.5 nM Cruzain final concentration in columns 1, 2, 5-48. Column 1 is neutral (100% activity). Column 2 contained titration of covalent inhibitor K11777, starting concentration 1 mM, then 1:2 dilution in duplicate).
Three uL of enzyme or buffer were dispensed to 1536-well Greiner black solid bottom plates. Compounds and controls (23 nL) were transferred via Kalypsys PinTool. The plates were incubated for 15 min at room temperature, and then 1 uL of substrate solution was added to start the reaction. The plates were immediately transferred to and read 4 times every 30 seconds for 2 min on ViewLux High-throughput CCD imager (Perkin-Elmer) using 360 nm excitation and 450 nm emission fluorescence protocol. The fluorescence intensity difference between the third and the first time points (time lapse of 60 seconds) was used to compute reaction progress.
(In general: In qHTS, concentration-response curves come from the screen itself.)
Consider `O=C(COc1ccccc1)NCCc1nc2ccccc2[nH]1`, for which the Potency is 1 µM (active).

`COc1cccc(CNCCSc2nnnn2C)c1OCc1ccccc1Cl`: the max response, negative = inhibition was 2.75%.

For the compound `Cc1ccc(CCNC(=O)c2ccc(CNS(=O)(=O)c3ccc(C)cc3)cc2)cc1`, the max response, negative = inhibition was -23%.

With `Cc1ccc(-c2cc(C(=O)N/N=C/C=C/c3ccco3)c3ccccc3n2)cc1C`, the Potency is 25.1 µM (active).

Turning to `COc1ccccc1CSc1nc2ccccc2[nH]1`, the max response, negative = inhibition was 4.13%.

As for `COc1cc(CN(CC2CCCO2)C(=O)c2ccccc2F)cc(OC)c1OC` (stereo not given), the max response, negative = inhibition is 17.1%.

As for `O=C(CN(c1ccc2c(c1)OCCO2)S(=O)(=O)c1ccccc1)Nc1ccc2c(c1)OCO2`, the Potency is 12.6 µM (active).

For `COc1ccc(NC(=O)c2ccc(OC)cc2)cc1`, the max response, negative = inhibition was -1.58%.

On to `CCOc1ccc(NC(=O)Cn2c(C)ccc(C#N)c2=O)cc1`, for which the max response, negative = inhibition was -12.5%.

Consider `Cc1cccc(NC(=O)Cn2c(=O)n(CCC(C)C)c(=O)c3cccnc32)c1`, for which the max response, negative = inhibition is -11.5%.

`COc1ccc(N2CCN(C3=NS(=O)(=O)C(c4cccc(Br)c4)=C3C)CC2)cc1`: the max response, negative = inhibition is -1.42%.

Take `Cc1ccc2nc(/C(C#N)=C/c3ccc(-c4ccc(C(=O)OC(C)C)cc4)o3)[nH]c2c1`: the Potency was 12.6 µM (active).

Regarding `O=C1CC(NNc2ccccc2)C(=O)N1c1cccc(Cl)c1` (stereo not given), the max response, negative = inhibition was -28.1%.

Turning to `CC(C)(C)n1nnnc1C(c1ccc2ncccc2c1)N1CCSCC1` (stereo not given), the Potency was 7.94 µM (active).

Turning to `Cc1cc(Cl)ccc1NC(=O)Cc1ccc(NC(=O)N2CCCCc3ccccc32)cc1`, the max response, negative = inhibition was 8.39%.

In the case of `Cc1ccc(C)c(Cn2c(C)c(CNCc3ccc(F)cc3)c(C(=O)O)c2C)c1`, the max response, negative = inhibition was 16.1%.

Take `COc1cc2c(cc1OC)C(COc1ccc(F)cc1)N(C(=O)c1ccccc1F)CC2` (stereo not given): the max response, negative = inhibition is 28.1%.

For `O=C(CC(c1cccs1)N1Cc2ccccc2C1=O)Nc1ccc(F)cc1F` (stereo not given), the max response, negative = inhibition is -15.6%.

`CCN(Cc1ccccc1)S(=O)(=O)c1ccc2c(c1)CCCN2C(C)=O`: the max response, negative = inhibition was 12.3%.

Regarding `CCCCN1CC(c2nc3ccccc3n2CCCCOc2ccc(C)cc2C)CC1=O` (stereo not given), the max response, negative = inhibition was 1.93%.

Take `O=C(c1ccccc1)N1CCN(c2ccc([N+](=O)[O-])c(NCc3ccco3)c2)CC1`: the max response, negative = inhibition was -12.2%.

Take `O=c1cnc2cnc(Nc3ccccc3)nc2n1Cc1ccc(F)cc1`: the Potency was 20 µM (active).

Consider `N#Cc1nc(/C=C/c2ccc(F)cc2)oc1NC1CCCCC1`, for which the max response, negative = inhibition was -7.33%.

For the compound `c1ccc(Nc2nc(-c3ccncc3)cs2)nc1`, the max response, negative = inhibition was 2.93%.

Turning to `COc1cc(C(=O)NCC(c2ccc(Cl)cc2)N2CCOCC2)cc(OC)c1OC` (stereo not given), the max response, negative = inhibition is 9.67%.

Regarding `COc1ccc(NC(=O)CSc2nc3ncccc3[nH]2)c(OC)c1`, the max response, negative = inhibition is -7.09%.

As for `COc1ccc(-c2c(C)cc3oc(=O)cc(-c4ccccc4)c3c2C)cc1F`, the Potency is 39.8 µM (active).

For the compound `COc1ccc(C2CC(c3ccccc3)=NN2C(=O)c2ccc(Cl)c([N+](=O)[O-])c2)cc1` (stereo not given), the Potency is 10 µM (active).

As to `CCN(c1ncnc2c1cnn2-c1ccc(C)cc1)C1CCCCC1`, the max response, negative = inhibition was 2.47%.

Take `Cc1ccc(Nc2c(-c3ccc(C)cc3)nc3cnccn23)cc1`: the max response, negative = inhibition was 5.6%.

`CC(=O)Nc1c(C)nn(-c2ccccc2)c1N1CCC(C(=O)Nc2cc(Cl)ccc2C)CC1`: the max response, negative = inhibition is -5.38%.

Take `O=C(Cn1nc(Cc2cccnc2)c2ccccc2c1=O)N1CCN(c2ccccc2F)CC1`: the max response, negative = inhibition was -3.19%.

For `Cc1ccc(NC(=O)CN2C(=O)C(c3ccc(F)cc3)=NC23CCCCCC3)c(C)c1`, the max response, negative = inhibition is 4.08%.

Consider `Clc1ccc(-c2nnc(SCc3nc4ccccc4s3)o2)cc1`, for which the max response, negative = inhibition was -6.5%.

Take `COc1cc2c(cc1O)C(SC)=NC(C)(C)C2`: the max response, negative = inhibition is -12.8%.

For the compound `CC1(c2ccccc2)CC(C)(C)N(C(=O)c2cc([N+](=O)[O-])cc([N+](=O)[O-])c2)c2ccccc21` (stereo not given), the Potency was 25.1 µM (active).

With `Cc1noc(/C=C/N(C)C)c1S(=O)(=O)N1CCCC(C(=O)NCc2ccco2)C1` (stereo not given), the max response, negative = inhibition was 14.2%.

In the case of `O=C(NCCc1ccccc1)c1ccc2c(c1)N(Cc1ccccc1)C(=O)c1ccccc1S2(=O)=O`, the Potency is 20 µM (active).

With `COc1ccc(-n2ccnc(NCCc3ccc(Cl)cc3)c2=O)cc1OC`, the max response, negative = inhibition was 16.8%.

As for `Nc1c(C(=O)NCc2ccccc2)nnn1Cc1cccc(Cl)c1`, the max response, negative = inhibition is -27.5%.

Consider `COc1cc(Br)cc2cc(S(=O)(=O)c3ccccc3)c(=O)oc12`, for which the max response, negative = inhibition is -12.9%.

Regarding `COc1ccc(OCC(=O)OCC(=O)Nc2ccc(S(=O)(=O)N3CCCCC3)cc2)cc1`, the max response, negative = inhibition is 6.2%.

`COc1ccc(Nc2nc(-c3ccccc3)cs2)cc1`: the max response, negative = inhibition is -15.9%.

Regarding `COc1ccc2cc(CNc3ccc(OC)c(OC)c3)c(=O)n(CC(=O)Nc3ccccc3F)c2c1`, the max response, negative = inhibition was 13.9%.

For the compound `COc1cccc(CNC(=O)c2ccc3c(c2)sc2nc(-c4cccc(OC)c4)cn23)c1`, the max response, negative = inhibition is -4.99%.
